MITF primary – human MITF inhibition, primary screen | O75030 | AlphaScreen MITF homodimerization, bead proximity signal | inhibition, % at 2.6 µM | 650,000 tested, 0.91% active; in the data active = inhibition above about 50%;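 note: 0% = vehicle wells with protein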
Target sequence (O75030 whole entry, looked up): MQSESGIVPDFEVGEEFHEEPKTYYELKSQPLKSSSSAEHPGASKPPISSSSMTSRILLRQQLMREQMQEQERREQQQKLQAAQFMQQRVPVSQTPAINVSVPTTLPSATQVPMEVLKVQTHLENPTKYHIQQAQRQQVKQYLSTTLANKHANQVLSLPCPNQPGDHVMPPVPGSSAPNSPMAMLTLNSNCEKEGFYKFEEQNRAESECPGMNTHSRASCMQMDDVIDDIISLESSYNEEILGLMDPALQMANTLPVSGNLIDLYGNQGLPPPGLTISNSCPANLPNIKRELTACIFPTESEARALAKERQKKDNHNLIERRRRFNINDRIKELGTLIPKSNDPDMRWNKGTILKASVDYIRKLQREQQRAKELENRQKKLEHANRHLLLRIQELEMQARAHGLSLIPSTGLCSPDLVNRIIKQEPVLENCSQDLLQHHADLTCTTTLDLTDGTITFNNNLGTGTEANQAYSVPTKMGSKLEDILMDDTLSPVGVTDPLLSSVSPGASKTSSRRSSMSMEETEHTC
FBW7 activator – human FBW7 E3 ligase activation, primary screen. Q969H0. AlphaScreen FBW7–phospho-cyclin E peptide binding, activator screen. normalized activity (activation), % at 26.1 µM. 650,000 tested, 0.13% active. AID 1259310; in the data active = normalized activity above about 1.9%;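 note: purified mutant Fbw7 with reduced substrate affinity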
TEAD-YAP block – TEAD-YAP interaction inhibition; inhibition, % at 9.12 µM; AID 1259422; HEK-TIYL cells, TEAD-Gal4/YAP UAS-luciferase luminescence; 640,000 tested, 1.4% active; in the data active = inhibition above about 32%;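 note: 0% = median of test compound wells and 100% = reference inhibitor wells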
GPR151 ag – activators of human GPR151; activation, % at 11.2 µM; 650,000 tested, 1% active; Q8TDV0; PathHunter beta-arrestin GPR151 cells, luminescence; in the data active = activation above about 4.9%;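 note: 0% = median of compound wells and 100% = cells with positive control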
MITF confirm – human MITF inhibition, confirmation; shares compounds with MITF primary; 4,700 tested, 16% active; AID 1259372; AlphaScreen MITF homodimerization, biotin/His-MITF beads; inhibition, % at 2.6 µM;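 active = inhibition above a cutoff derived from the DMSO control wells, cut at about 28% in these data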;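 note: 0% = MITF dimer wells with DMSO only; inhibitors lower the bead chemiluminescence by keeping MITF from dimerizing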
AS interf DR – AlphaScreen optical interference, dose response counter-screen; 480 tested, 6% active; AID 1259373; AlphaScreen optical interference counterscreen, cell-free; IC50, µM; shares compounds with MITF primary; call rule not given here
AlphaScreen intf2 – optically interferes with AlphaScreen signal. shares compounds with MITF primary. 4,700 tested, 7.6% active. inhibition, % at 2.6 µM. LysRS AlphaScreen counterscreen, signal interference, triplicate. AID 1259376;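 active = inhibition above a cutoff derived from the DMSO control wells, cut at about 30% in these data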
Starred values were filed as active, the others as inactive; . = no result given; ! = repeats disagree. Rows were chosen to be rich in hits. Some 3.4% of all compounds tested hit in one or more screens of this group.

SMILES	MITF primary	FBW7 activator	TEAD-YAP block	GPR151 ag	MITF confirm	AlphaScreen intf2	others
CS(=O)(=O)OC1CSCC1NC(=O)c1ccccc1 (stereo unspecified)	4	0	9	1	.	.
C[n+]1ccc(-c2cc[n+](C)cc2)cc1	65*	0	6	2	6	13
CN1CCN(Cc2ccc(O)c3ncccc23)CC1	94*	-2	-5	0	106*	101*
N#Cc1ccc(NS(=O)(=O)c2ccc([N+](=O)[O-])cc2)cc1Cl	15	0	1	-1	.	.
O=[N+]([O-])c1ccc([As](=O)(O)O)cc1	-9	0	2	-2	.	.
CC(C)(C)NC(=O)c1cccn(Cc2ccc(Cl)cc2)c1=O	5	0	7	2	.	.
O=[N+]([O-])c1ccc(CN2CCN(c3ccccc3)CC2)cc1	38	0	-9	1	.	.
Fc1ccc(CN2CCN(Cc3cccc(F)c3)CC2)cc1	45	0	-2	-1	.	.
CCc1ccc(CN2CCN(Cc3ccc(CC)cc3)CC2)cc1	67*	0	8	1	3	4
CCOC(=O)C1C2NC(=S)N(c3cccc(Cl)c3)C1(C)Oc1c(OC)cccc12 (stereo unspecified)	52*	0	3	-1	34*	15	AS interf DR=>5.1
Brc1cccc(CN2CCN(Cc3cccc(Br)c3)CC2)c1	77*	1	2	0	-3	10
CCC(C)N1CCN(Cc2cccc(Br)c2)CC1 (stereo unspecified)	73*	0	9	1	8	15
Brc1ccccc1CN1CCN(Cc2ccc3c(c2)OCO3)CC1	60*	0	4	-1	4	10
O=C1C=C2C(=CCOC2O)O1 (stereo unspecified)	29	0	39*	0	.	.
CN1CCN(Cc2ccc(F)c(Br)c2)CC1	80*	1	-1	0	12	15
Brc1ccc(CNCCc2c[nH]c3ccccc23)cc1	55*	1	7	3	11	19
CNC(C)C(=O)C12CC3CC(CC(C3)C1)C2 (stereo unspecified)	-1	0	-2	2	.	.
CN1CC=C(c2noc(CCC(=O)Nc3ccc(F)cc3Cl)n2)CC1	31	2	-5	-1	.	.
Cc1nc(C)n(-c2ccc(Nc3cc(-c4cn[nH]c4)ccn3)cc2)n1 (tested in a mixture with another compound)	9	0	-1	0	.	.
CN1CCN(C(=O)COc2ccccc2Cl)CC1	-11	0	2	1	.	.
Cc1ccc(Nc2cnn(C34CC5CC(CC(C5)C3C(=O)O)C4)c(=O)c2Cl)cc1 (stereo unspecified)	-13	0	-1	-1	.	.
CC(=O)N1CCN(/C(N)=N\[N+](=O)[O-])CC1	-11	0	13	2	.	.
CC(C)N1CCN(Cc2cccnc2)CC1	74*	0	13	0	4	7
CN1CC=C(c2noc(CCC(=O)Nc3ccc(Cl)cc3)n2)CC1	73*	0	-2	1	68*	46*
CCOc1cc(CN2CCN(C(C)CC)CC2)ccc1OC (stereo unspecified)	74*	0	-6	1	-3	-9
SMILES	MITF primary	FBW7 activator	TEAD-YAP block	GPR151 ag	MITF confirm	AlphaScreen intf2	others
CN1C2CCC1CC(OC(=O)CNC1CCCCC1)C2 (stereo unspecified)	55*	0	-5	3	8	14
O=C1NC(=O)C(=Cc2ccc(OC(=O)c3cccc4ccccc34)cc2)C(=O)N1	-27	0	-60	-2	.	.
Cc1cccc(Cc2nc[nH]c2C)c1	8	0	4	-1	.	.
CSc1ccc(CN2CCN(C)CC2)cc1	21	0	3	1	.	.
Cc1ccccc1CN1CCN(Cc2cccc(F)c2)CC1	80*	0	-1	0	10	15
Cc1noc(C)c1CC(=O)N1CCCC(N2CCOCC2)C1 (stereo unspecified)	-1	0	2	1	.	.
CCOc1ccc(CN2CCN(Cc3ccccc3C)CC2)cc1	64*	0	4	0	9	5
COc1cccc(CN2CCN(Cc3ccc(Cl)cc3)CC2)c1	79*	0	-19	3	17	17
CCc1ccc(CN2CCN(Cc3cccc(F)c3)CC2)cc1	75*	0	-12	-1	5	3
CCOc1ccc(CN(CCc2ccc3c(c2)OCO3)Cc2ccc([N+](=O)[O-])cc2)cc1	54*	0	3	-3	1	15
OCCN1CCN(Cc2ccc(F)c(Br)c2)CC1	73*	0	2	0	-4	-4
O=C(OC1C[N+]2(CC(=O)N3c4ccccc4Sc4ccccc43)CCC1CC2)c1ccccc1 (stereo unspecified)	-1	0	5	0	.	.
O=C1NC(=S)N(c2ccccc2)C(=O)/C1=C/c1ccco1	66*	-1	9	3	.	.
N/C(=N\[N+](=O)[O-])N/N=C\c1ccc(-c2ccc(O)c(C(=O)O)c2)o1	75*	-1	-8	-1	79*	11	AS interf DR=>6.5
C=CCNC(=O)c1cn(Cc2ccccc2)cc(C(=O)N(C)Cc2ccccc2)c1=O	-4	0	1	-1	.	.
C=CCc1cc(C=C2C(=O)NC(=S)NC2=O)cc(OC)c1O	24	0	6	-2	.	.
COc1cc(OC)c(OC)cc1CN1CCN(C(=O)COc2ccccc2)CC1	54*	1	13	-2	7	20
COC(=O)C1C2c3ccccc3OC1(C)N=c1s/c(=C\c3ccc(C)o3)c(=O)n12 (stereo unspecified)	-8	0	-1	-2	.	.
CC1(C)CC2(CCCN(CCC#N)C2)CCS1 (stereo unspecified)	-3	0	7	1	.	.
Cc1ccc(N2C(=O)CC(=O)NC2=O)cc1	83*	0	-1	-1	-3	4
CC12CN3CC(C)(CN(C1)C3C1CCCC1)C2=O (stereo unspecified)	-5	0	6	0	.	.
CCc1ccc(CN2CCN(Cc3ccccc3F)CC2)cc1	71*	0	-5	0	-3	0
Cc1ccc(N2C(=O)NC(=O)/C(=C/c3ccc(C)o3)C2=O)cc1	4	0	7	0	.	.
O=C(Cc1ccccc1)N1CCN(Cc2cccc(F)c2)CC1	54*	0	3	1	-2	13
COc1cccc(N2CCN(Cc3cccc([N+](=O)[O-])c3)CC2)c1	51*	0	-10	1	4	4
CN1CCN(CC#CCOc2ccc(Cl)cc2)CC1	54*	0	-8	-1	9	12

Screens: PubChem, The Scripps Research Institute Molecular Screening Center
